C diff HTS = C. difficile growth inhibitors, primary screen, HTS; Clostridium difficile clinical isolate growth, OD600, 24 h; stronger effect = lower value; growth activity, negative = inhibition, % at 16 µg/mL (by protocol); 86,000 tested, 0.25% active; AID 1259249, 2017;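 active = mean growth activity at or below -80% and every replicate also at or below -80%; inconclusive = mean at or below -80% but some replicate above -80%; inactive = mean growth activity above -80%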;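 also: 0% = DMSO wells and -100% = levofloxacin 16 µg/mL wells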
Pf Dd2 inh = P. falciparum Dd2 growth inhibitors, primary screen, SYBR Green fluorescence, single dose replicates. 72 h; stronger effect = lower value. activity change, % at 10 µM. 94,000 tested, 2.3% active; in the data active = activity change below about -80%; inconclusive = no clear call, values can overlap the other calls
An asterisk follows results filed as active; ? = inconclusive; / = not tested or not shown. Only some compounds are listed: those with a hit (about 2.4% of all), similar ones and a draw of the others.

SMILES | C diff HTS | Pf Dd2 inh
CC=Cc1ccc2n(c1=O)C[C@@H]1[C@@H](CO)[C@H](C(=O)NC3CCC3)N(CC)[C@H]21 (mixture of isomers) | 1 | 6
Cc1noc(C)c1NC(=O)N(C)C[C@@H]1OCCCC[C@@H](C)Oc2ccc(NC(=O)C3CCCCC3)cc2C(=O)N([C@@H](C)CO)C[C@@H]1C | 3 | 22
C[C@H]1CN([C@@H](C)CO)C(=O)c2cccc(NC(=O)CCCCCC(=O)Nc3ccccc3N)c2O[C@H]1CN(C)Cc1ccc(Oc2ccccc2)cc1 | 10 | -90*
O=C1N[C@H](Cc2ccccc2)COCn2nncc2CC[C@@H]1Cc1ccccc1 | -5 | /
COc1ccc(S(=O)(=O)Nc2ccc3c(c2)C(=O)N([C@H](C)CO)C[C@@H](C)[C@H](CN(C)C(=O)Nc2c(C)noc2C)O3)cc1 | -4 | 19
O=C(C[C@@H]1CC[C@@H](NC(=O)C2CCOCC2)[C@@H](CO)O1)Nc1ccccc1 | 2 | 34
C[C@@H]1CCCCO[C@H](CN(C)S(=O)(=O)c2ccc(Cl)cc2)[C@@H](C)CN([C@H](C)CO)C(=O)c2cc(NC(=O)CCCCCC(=O)Nc3ccccc3N)ccc2O1 | -2 | -85*
C[C@H]1CN([C@@H](C)CO)C(=O)c2cc(NC(=O)CCCCCC(=O)Nc3ccccc3N)ccc2O[C@H]1CN(C)Cc1ccc(Oc2ccccc2)cc1 | 12 | -75
Cc1cccc(S(=O)(=O)N(C)C[C@H]2OCc3ccccc3-c3c(n(C)c4ccccc34)C(=O)N([C@H](C)CO)C[C@@H]2C)c1 | / | -76
Cc1noc(C)c1S(=O)(=O)N(C)C[C@@H]1OCCCC[C@@H](C)Oc2ccc(NC(=O)Nc3ccccc3)cc2C(=O)N([C@H](C)CO)C[C@H]1C | 14 | -83*
C[C@H](CO)N1C[C@H](C)[C@H](CN(C)C(=O)Nc2ccc(F)cc2)Oc2c(NC(=O)CCCCCC(=O)Nc3ccccc3N)cccc2C1=O | 5 | -78
COc1ccc(NC(=O)N2CCCCN3[C@H](C2)[C@H](c2ccc(C#CCC(C)C)cc2)[C@@H]3CO)cc1 | 3 | -43
COc1ccc2c3c(n(C)c2c1)[C@H](CO)N(CC1CCCC1)CC31CCN(C(=O)Nc2ccccc2)CC1 | 48 | -66
C[C@@H]1CN([C@H](C)CO)C(=O)c2cc(-c3ccccc3F)cnc2O[C@@H]1CN(C)Cc1ccc(F)cc1 | 4 | -6
C[C@@H]1CN([C@H](C)CO)C(=O)Cc2cc(NC(=O)Nc3ccccc3)ccc2O[C@H]1CN(C)C(=O)Nc1ccccc1 | -1 | 18
O=C(NCC[C@@H]1CC[C@@H](NC(=O)C2CC2)[C@@H](CO)O1)Nc1ccc(C(F)(F)F)cc1 | -85* | -16
CCCC(=O)Nc1ccc2c(c1)C(=O)N(C)C[C@H](OC)[C@H](C)CN(Cc1cncnc1)[C@@H](C)CO2 | -2 | -37
C[C@H]1CN([C@@H](C)CO)C(=O)c2cc(NC(=O)Cc3cn(C)c4ccccc34)ccc2O[C@@H]1CN(C)CC1CC1 | 4 | -83*
CC(C)(C)[S@@](=O)N1Cc2cc(C(=O)N[C@@H]3CCN(Cc4ccccc4)C3)nc(-c3cccc(-c4ccncc4)c3)c2[C@H]1CCO | 1 | -78
CNC[C@H]1Oc2ccc(NC(=O)NC(C)C)cc2CC(=O)N([C@@H](C)CO)C[C@H]1C | 4 | 1
CCCNC(=O)N1[C@H](CO)[C@H](c2ccc(-c3ccc(C#N)cc3)cc2)[C@@H]1CNC | -4 | -84*
CO[C@H]1CN(C)C(=O)c2cc(NC(=O)Nc3ccc(Cl)c(Cl)c3)ccc2OC[C@H](C)NC[C@H]1C | -99* | -84*
C[C@@H]1CN([C@@H](C)CO)C(=O)c2cc(NS(C)(=O)=O)ccc2O[C@H]1CN(C)S(=O)(=O)c1ccc(Cl)cc1 | -5 | -17
CN1C(=O)c2cc(NC(=O)C3CC3)ccc2OC[C@@H]2O[C@@H](CC(=O)O)CC[C@H]21 | -3 | 23
C[C@@H]1CCCCO[C@H](CN(C)Cc2ccc(C(F)(F)F)cc2)[C@H](C)CN([C@@H](C)CO)C(=O)c2cc(NC(=O)c3ccccc3)ccc2O1 | 10 | -85*
SMILES | C diff HTS | Pf Dd2 inh
C[C@@H]1CCCCO[C@H](CN(C)C(=O)Nc2ccccc2)[C@H](C)CN([C@@H](C)CO)C(=O)c2cc(NC(=O)Cc3ccccc3)ccc2O1 | / | -59
O=C(C1CCCC1)N1CCCCN2[C@H](CO)[C@H](c3ccc(C#CC4(O)CCCC4)cc3)[C@H]2C1 | -9 | -5
CNC[C@@H]1Oc2cc(C#CC3CCCC3)ccc2S(=O)(=O)N([C@H](C)CO)C[C@H]1C | -5 | -47
CCCC#Cc1cnc2c(c1)C(=O)N([C@H](C)CO)C[C@@H](C)[C@@H](CN(C)C(=O)C1CCC1)O2 | 3 | 5
C[C@H]1CN([C@@H](C)CO)S(=O)(=O)c2ccc(-c3ccc(F)cc3)cc2O[C@H]1CN(C)CC1CC1 | 3 | -82*
C[C@H]1CCCCO[C@H](CN(C)C)[C@@H](C)CN([C@@H](C)CO)C(=O)c2cc(NC(=O)Nc3cccc4ccccc34)ccc2O1 | -2 | -59
